According to PubChem BioAssay (NCATS):
Values without a mark were called inactive. Records with an inconclusive call do not appear. Active and inactive are the calls of the source. Unless noted, the call rests on the fitted dose curve.

Molecular target: Glucocorticoid receptor (Homo sapiens) (UniProt P04150)
Assay: GR-EFC Redistribution (AID 451); further: potency means the concentration at half of the fitted maximal effect
Settings: CHO-K1 GR-EFC translocation, beta-gal luminescence, 2 h
Method in brief: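 Translocation of GR-ED fusion to nuclear EA restores b-gal, read by luminescence after 1 h room-temperature detection. Engineered CHO-K1 biosensor cells, 1,000/well, exposed 2 h at 37 C to titrations up to 46 uM final.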

Sequence of Glucocorticoid receptor (Homo sapiens) (P04150 whole entry, looked up): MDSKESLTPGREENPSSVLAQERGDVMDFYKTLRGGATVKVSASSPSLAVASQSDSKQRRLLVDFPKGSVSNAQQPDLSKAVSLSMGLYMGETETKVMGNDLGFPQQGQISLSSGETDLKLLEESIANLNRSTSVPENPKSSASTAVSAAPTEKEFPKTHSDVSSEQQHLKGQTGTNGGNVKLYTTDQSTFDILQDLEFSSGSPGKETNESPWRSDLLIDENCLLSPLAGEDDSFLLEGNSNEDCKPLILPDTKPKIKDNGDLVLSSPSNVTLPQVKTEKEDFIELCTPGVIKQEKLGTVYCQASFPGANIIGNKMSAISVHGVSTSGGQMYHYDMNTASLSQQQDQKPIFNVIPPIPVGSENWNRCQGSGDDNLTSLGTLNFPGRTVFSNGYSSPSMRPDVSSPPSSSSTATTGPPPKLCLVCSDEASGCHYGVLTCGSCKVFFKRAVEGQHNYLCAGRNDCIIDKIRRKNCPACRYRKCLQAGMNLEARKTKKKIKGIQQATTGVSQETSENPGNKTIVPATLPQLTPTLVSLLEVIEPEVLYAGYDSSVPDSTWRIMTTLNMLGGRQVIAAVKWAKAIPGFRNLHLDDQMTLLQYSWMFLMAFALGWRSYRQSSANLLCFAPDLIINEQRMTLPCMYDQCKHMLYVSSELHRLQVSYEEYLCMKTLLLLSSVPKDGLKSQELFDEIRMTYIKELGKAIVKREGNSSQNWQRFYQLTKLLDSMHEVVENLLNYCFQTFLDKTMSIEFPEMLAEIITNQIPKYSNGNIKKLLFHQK

| SMILES | Potency [µM] |
| --- | --- |
| Cc1cc2c(cc1Cl)N(C(=O)Nc1ccnc3ccccc13)CC2 | > 46 |
| NC1(C(=O)O)CCCCC1 | > 46 |
| C[N+](C)(C)CC=O | > 46 |
| NC1(C(=O)O)CC1 | > 46 |
| CC(=O)C(C)=O | > 46 |
| COc1cc(CNC(=O)CCCCCCC(C)C)ccc1O | > 46 |
| O=C(O)C1=CC(=C(c2ccc(O)c(C(=O)O)c2)c2ccc(O)c(C(=O)O)c2)C=CC1=O | > 46 |
| CCCOC(=O)c1c(-c2ccccc2)nc(CC)c(C(=O)SCC)c1CCC | > 46 |
| CCCn1c(=O)c2[nH]c(-c3ccc(S(=O)(=O)O)cc3)nc2n(CCC)c1=O | > 46 |
| O=C(O)C1CCNCC1 | > 46 |
| CC(=O)NNC(=O)N1Cc2ccccc2Oc2ccc(Cl)cc21 | > 46 |
| COc1ccccc1N1CCN(CCN(C(=O)c2ccc(F)cc2)c2ccccn2)CC1 | > 46 |
| NCCS(=O)O | > 46 |
| CCCCCCCCCCC/C=C\C(C)(C)/C=C\CCCC(=O)O | > 46 |
| N=C(N)c1ccc(OCCCCCOc2ccc(C(=N)N)cc2)cc1 (tested in a mixture with another compound) | > 46 |
| O=C(O)C1=CCCNC1 | > 46 |
| N[C@@H](Cc1c[nH]c2ccccc12)C(=O)O | > 46 |
| CN1CCN(c2nc3cc(C(F)(F)F)ccc3n3cccc23)CC1 | > 46 |
| Cc1ccc2c(c1)C(N1CCN(C)CC1)=Nc1cccnc1N2 | > 46 |
| NC(=O)CNCCC(c1ccccc1)c1ccccc1 | > 46 |
| N=C(N)SCCN | > 46 |
| NCCCCN=C(N)N | > 46 |
| c1ccc(CN2CCC3(CCCc4ccccc43)CC2)cc1 | > 46 |
| COc1ccccc1N1CCN(CCCCN2C(=O)c3ccccc3C2=O)CC1 | > 46 |
| O=C(O)C1=CCCN(CCON=C(c2ccccc2)c2ccccc2)C1 | > 46 |
| O=C(OCCN1CCOCC1)C1(c2ccccc2)CCCCC1 | > 46 |

Molecular target: Mitogen-activated protein kinase 10 (Mus musculus) (UniProt Q61831)
Assay: JNK3 AlphaScreen Assay (AID 530; active means well fitted curve in either direction with a large enough effect, not every such curve was filed as active;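 further: kinase came from lysate of stimulated human HepG2 cells; signal reports phosphorylation of biotinylated GST-cJun 1-79 at Ser73 with 10 µM ATP; on the % scale 0 is the no-effect control and ±100 the full control effect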)
Settings: JNK3 lysate, c-Jun phosphorylation; series mostly up to 57.1 µM; activity change, negative = inhibition: at the top concentration
Method in brief: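 Kinase buffer: 20 mM Tris-HCl pH 7.6, 10 mM MgCl2, 1 mM DTT, 0.1 mM Na3VO4, 0.01% Tween-20; ATP 10 uM. Substrate biotin-GST-cJun(1-79), enzyme from activated HepG2 lysates. Detection by Ser73 phospho-antibody AlphaScreen.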

| SMILES | activity change, negative = inhibition [%] | outcome |
| --- | --- | --- |
| Cc1cc2c(cc1Cl)N(C(=O)Nc1ccnc3ccccc13)CC2 | -11.7 | – |
| NC1(C(=O)O)CCCCC1 | -6.54 | – |
| C[N+](C)(C)CC=O | 7.93 | – |
| NC1(C(=O)O)CC1 | 4.32 | – |
| CC(=O)C(C)=O | – | inactive |
| COc1cc(CNC(=O)CCCCCCC(C)C)ccc1O | – | inactive |
| CCCn1c(=O)c2[nH]c(-c3ccc(S(=O)(=O)O)cc3)nc2n(CCC)c1=O | 11.9 | – |
| O=C(O)C1CCNCC1 | 6.99 | – |
| CC(=O)NNC(=O)N1Cc2ccccc2Oc2ccc(Cl)cc21 | – | inactive |
| COc1ccccc1N1CCN(CCN(C(=O)c2ccc(F)cc2)c2ccccn2)CC1 | -7.85 | – |
| N=C(N)c1ccccc1 | -13.4 | – |
| NCCS(=O)O | -1.87 | – |
| CCCCCCCCCCC/C=C\C(C)(C)/C=C\CCCC(=O)O | 27.9 | – |
| N=C(N)c1ccc(OCCCCCOc2ccc(C(=N)N)cc2)cc1 (tested in a mixture with another compound) | -26.9 | – |
| O=C(O)C1=CCCNC1 | -3.89 | – |
| N[C@@H](Cc1c[nH]c2ccccc12)C(=O)O | 3.35 | – |
| CN1CCN(c2nc3cc(C(F)(F)F)ccc3n3cccc23)CC1 | 7.25 | – |
| Cc1ccc2c(c1)C(N1CCN(C)CC1)=Nc1cccnc1N2 | 25.6 | – |
| N=C(N)SCCN | – | inactive |
| NCCCCN=C(N)N | 15.2 | – |
| c1ccc(CN2CCC3(CCCc4ccccc43)CC2)cc1 | 9.31 | – |
| COc1ccccc1N1CCN(CCCCN2C(=O)c3ccccc3C2=O)CC1 | – | inactive |
| O=C(O)C1=CCCN(CCON=C(c2ccccc2)c2ccccc2)C1 | – | inactive |
| O=C(OCCN1CCOCC1)C1(c2ccccc2)CCCCC1 | -25.8 | – |
